Results on 15 compounds are retold here after PubChem BioAssay (Tox21).

In assay [1] the target is Acetylcholinesterase (Homo sapiens) (UniProt P22303). The assay is described as follows: Acetylcholinesterase (AChE) small molecule antagonists: enzyme-based qHTS assay (AID 1347397; calls by dose curve; note: nearly all actives have a fitted effect of over 55% in size; note: potency is the fitted concentration of half-maximal effect). The following applies: Potency: AChE enzyme activity inhibition. In short, it runs like this:
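Tox21 library chemicals are tested in qHTS format against recombinant human AChE. The enzyme, dispensed at 50 mU/mL, sits with compound for 30 min at room temperature. A DTNB–acetylthiocholine cocktail follows, and colour is read after 10 min.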

The target is the same in assay [2]. The assay is described as follows: Acetylcholinesterase (AChE) small molecule antagonists: fluorescence cell-based qHTS assay (AID 1347398; calls by dose curve; note: nearly all actives have a fitted effect of over 50% in size; note: potency is the fitted concentration of half-maximal effect). The following applies: Potency: AChE activity. In short, it runs like this: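 Cellular AChE inhibition: SH-SY5Y cells treated with test chemical for 30 min at 37 C, then acetylthiocholine hydrolysis followed over 40 min at room temperature via thiocholine-reactive Thiolite Green fluorescence (490/520 nm).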

Assay [3] has the same target. The assay is described as follows: Acetylcholinesterase (AChE) small molecule antagonists: enzyme-based qHTS assay with human liver microsomes (AID 1347399; calls by dose curve; note: nearly all actives have a fitted effect of over 60% in size). The following applies: Potency: qHTS inhibition. In short, it runs like this: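 Recombinant human AChE (50 mU/mL in the enzyme mix) and human liver microsomes (0.25 mg/mL final) were preincubated with compound and NADPH (0.25 mg/mL final) for 30 min at 37 C. Acetylthiocholine/DTNB was then added; thiocholine was read colorimetrically after 10 min at room temperature.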

Assay [4] has as its target Cytochrome P450 3A4 (Homo sapiens) (UniProt P08684). The assay is described as follows: Cytochrome P450 Family 3 Subfamily A Member 4 (CYP3A4) small molecule antagonists: luciferase reporter qHTS assay (AID 1671201). Note: nearly all actives have a fitted effect of over 50% in size. Note: potency is the fitted concentration of half-maximal effect. In short, it runs like this: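 Luminescent readout (RLU) proportional to CYP3A4 activity, from luciferin generated off a proluciferin substrate. Enzyme–substrate mix plus compound 10 min at room temp, NADPH regeneration 1 h, detection reagent 20 min.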

Assay [5] concerns the target Cytochrome P450 2C19 (Homo sapiens) (UniProt P33261). The assay is described as follows: Cytochrome P450 Family 2 Subfamily C Member 19 (CYP2C19) small molecule antagonists: luciferase reporter qHTS assay (AID 1671197). Note: nearly all actives have a fitted effect of over 65% in size. Note: potency is the fitted concentration of half-maximal effect. In short, it runs like this:
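Enzyme-substrate mix with proluciferin substrate (P450-Glo CYP2C19 system) preincubated with compounds 10 min at room temperature; NADPH regeneration solution added, 37C for 1 h; detection reagent stops reaction, luminescence read after 20 min. Ketoconazole positive control.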

Assay [6] has as its target Cytochrome P450 2C9 (Homo sapiens) (UniProt P11712). The assay is described as follows: Cytochrome P450 Family 2 Subfamily C Member 9 (CYP2C9) small molecule antagonists: luciferase reporter qHTS assay (AID 1671198). Note: nearly all actives have a fitted effect of over 50% in size. Note: potency is the fitted concentration of half-maximal effect. In short, it runs like this: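 CYP2C9 activity was measured with a P450-Glo proluciferin substrate. Enzyme–substrate mix was held with compound for 10 min at room temperature, then NADPH regeneration solution was added for 1 h at 37C. Luciferin product was read as luminescence.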

In assay [7] the target is Cytochrome P450 1A2 (Homo sapiens) (UniProt P05177). The assay is described as follows: Cytochrome P450 Family 1 Subfamily A Member 2 (CYP1A2) small molecule antagonists: luciferase reporter qHTS assay (AID 1671199). Note: nearly all actives have a fitted effect of over 50% in size. Note: potency is the fitted concentration of half-maximal effect. In short, it runs like this:
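Steps: enzyme-substrate mix dispensed; test compounds and furafylline control pinned in; 10 min room temperature; NADPH regeneration solution added, 1 h; reaction stopped with luciferin detection reagent; luminescence read after 20 min.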

In assay [8] the target is Cytochrome P450 2D6 (Homo sapiens) (UniProt P10635). The assay is described as follows: Cytochrome P450 Family 2 Subfamily D Member 6 (CYP2D6) small molecule antagonists: luciferase reporter qHTS assay (AID 1671196). Note: nearly all actives have a fitted effect of over 50% in size. Note: potency is the fitted concentration of half-maximal effect. In short, it runs like this: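 Test chemicals meet CYP2D6 plus proluciferin substrate (10 min, RT); NADPH regenerating solution then drives turnover for 1 h. Detection reagent halts the reaction; luminescence measured after 20 min.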
Sequence of Cytochrome P450 2D6 (Homo sapiens) (P10635 whole entry, looked up): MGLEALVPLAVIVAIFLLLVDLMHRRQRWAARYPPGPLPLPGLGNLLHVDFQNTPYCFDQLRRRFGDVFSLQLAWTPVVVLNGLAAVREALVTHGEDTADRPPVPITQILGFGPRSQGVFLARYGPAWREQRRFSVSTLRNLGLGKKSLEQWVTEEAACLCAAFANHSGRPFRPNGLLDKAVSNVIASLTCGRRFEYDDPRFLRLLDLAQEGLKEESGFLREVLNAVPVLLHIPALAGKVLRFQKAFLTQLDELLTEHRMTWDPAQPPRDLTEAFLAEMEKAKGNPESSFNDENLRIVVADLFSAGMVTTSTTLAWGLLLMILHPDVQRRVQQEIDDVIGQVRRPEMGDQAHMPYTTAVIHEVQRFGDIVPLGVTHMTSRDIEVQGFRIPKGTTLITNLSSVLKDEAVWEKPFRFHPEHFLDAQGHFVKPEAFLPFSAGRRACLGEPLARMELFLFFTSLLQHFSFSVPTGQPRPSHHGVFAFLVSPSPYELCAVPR

Assay [9] concerns the target Voltage-gated inwardly rectifying potassium channel KCNH2 (Homo sapiens) (UniProt Q12809). The assay is described as follows: Human Ether-a-go-go-Related Gene (hERG) channel small molecule antagonists: fluorescence cell-based qHTS assay (AID 1671200). Note: nearly all actives have a fitted effect of over 50% in size. Note: potency is the fitted concentration of half-maximal effect. In short, it runs like this: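 Read-out: thallium influx as a surrogate for potassium, tracked as fluorescence (480 nm ex/540 nm em) every second for 2 min after Stimulus Buffer addition in dye-loaded hERG-U2OS cells.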

Where “and” joins values, the source holds several entries; their conditions need not be identical. Equal values may be shown once. Records with an inconclusive call do not appear. Calls of active or inactive are those of the source. Unless noted, calls come from the whole dose curve; as a rule, active = well fitted curve in the direction sought with a large enough effect in the repeat runs; inconclusive = weak or mixed curves; inactive = no such curve, though single readings can be large; an effect the other way counts as inactive or inconclusive.

Sequence of Cytochrome P450 1A2 (Homo sapiens) (P05177 whole entry, looked up): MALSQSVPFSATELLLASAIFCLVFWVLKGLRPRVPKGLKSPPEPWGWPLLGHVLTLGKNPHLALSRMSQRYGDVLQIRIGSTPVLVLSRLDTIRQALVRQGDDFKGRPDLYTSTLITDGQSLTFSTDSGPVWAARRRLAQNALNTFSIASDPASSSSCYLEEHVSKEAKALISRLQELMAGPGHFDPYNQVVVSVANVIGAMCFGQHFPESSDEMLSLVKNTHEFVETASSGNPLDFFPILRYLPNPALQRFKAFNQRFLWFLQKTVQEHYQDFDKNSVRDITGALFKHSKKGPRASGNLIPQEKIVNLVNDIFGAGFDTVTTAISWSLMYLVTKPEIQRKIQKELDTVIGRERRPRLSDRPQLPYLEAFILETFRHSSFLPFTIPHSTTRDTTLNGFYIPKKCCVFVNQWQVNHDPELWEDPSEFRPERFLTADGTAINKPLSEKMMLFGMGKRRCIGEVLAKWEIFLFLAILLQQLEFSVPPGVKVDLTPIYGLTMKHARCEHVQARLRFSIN
Sequence of Voltage-gated inwardly rectifying potassium channel KCNH2 (Homo sapiens) (Q12809 whole entry, looked up): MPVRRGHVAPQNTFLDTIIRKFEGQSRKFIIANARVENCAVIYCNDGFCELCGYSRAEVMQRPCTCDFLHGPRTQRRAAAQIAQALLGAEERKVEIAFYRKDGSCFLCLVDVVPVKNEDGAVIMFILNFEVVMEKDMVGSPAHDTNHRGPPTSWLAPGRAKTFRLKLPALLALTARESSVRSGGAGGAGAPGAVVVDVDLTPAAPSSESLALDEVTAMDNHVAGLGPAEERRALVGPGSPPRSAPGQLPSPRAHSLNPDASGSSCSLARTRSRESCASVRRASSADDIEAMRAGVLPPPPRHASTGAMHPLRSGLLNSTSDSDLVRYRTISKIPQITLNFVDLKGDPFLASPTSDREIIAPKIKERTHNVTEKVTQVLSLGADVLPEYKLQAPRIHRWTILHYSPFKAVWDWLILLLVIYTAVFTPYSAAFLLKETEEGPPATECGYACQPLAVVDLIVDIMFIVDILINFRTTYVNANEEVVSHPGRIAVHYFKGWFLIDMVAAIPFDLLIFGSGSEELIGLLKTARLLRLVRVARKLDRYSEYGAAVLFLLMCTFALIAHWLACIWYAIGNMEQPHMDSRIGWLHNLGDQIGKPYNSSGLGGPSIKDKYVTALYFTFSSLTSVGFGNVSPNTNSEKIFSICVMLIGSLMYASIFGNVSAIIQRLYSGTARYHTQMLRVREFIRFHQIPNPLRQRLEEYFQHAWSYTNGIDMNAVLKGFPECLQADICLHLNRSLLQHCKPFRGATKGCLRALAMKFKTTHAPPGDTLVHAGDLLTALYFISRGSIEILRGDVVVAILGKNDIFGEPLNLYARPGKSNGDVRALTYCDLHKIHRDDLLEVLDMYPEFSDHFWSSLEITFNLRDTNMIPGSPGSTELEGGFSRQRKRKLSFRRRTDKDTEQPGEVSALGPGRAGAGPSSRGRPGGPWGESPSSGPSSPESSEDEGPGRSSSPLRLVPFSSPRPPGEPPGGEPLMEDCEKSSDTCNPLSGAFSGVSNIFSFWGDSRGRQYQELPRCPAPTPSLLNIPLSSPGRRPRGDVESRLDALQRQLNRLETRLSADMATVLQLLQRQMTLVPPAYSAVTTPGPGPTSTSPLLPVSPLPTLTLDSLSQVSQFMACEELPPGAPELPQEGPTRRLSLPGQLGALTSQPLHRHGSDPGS
Sequence of Cytochrome P450 3A4 (Homo sapiens) (P08684 whole entry, looked up): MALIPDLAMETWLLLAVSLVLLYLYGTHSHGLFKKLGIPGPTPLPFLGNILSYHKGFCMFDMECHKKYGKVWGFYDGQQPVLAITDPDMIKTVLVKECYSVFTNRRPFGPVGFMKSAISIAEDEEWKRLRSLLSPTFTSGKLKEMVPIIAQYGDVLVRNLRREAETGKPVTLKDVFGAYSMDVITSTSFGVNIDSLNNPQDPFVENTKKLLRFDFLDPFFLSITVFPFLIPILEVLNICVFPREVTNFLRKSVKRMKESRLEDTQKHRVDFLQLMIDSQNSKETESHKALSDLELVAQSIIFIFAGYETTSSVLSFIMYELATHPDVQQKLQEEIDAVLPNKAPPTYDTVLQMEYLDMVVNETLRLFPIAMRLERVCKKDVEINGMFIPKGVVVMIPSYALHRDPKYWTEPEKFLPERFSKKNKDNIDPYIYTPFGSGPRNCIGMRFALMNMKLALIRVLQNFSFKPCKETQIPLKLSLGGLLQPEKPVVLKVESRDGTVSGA
Sequence of Acetylcholinesterase (Homo sapiens) (P22303 whole entry, looked up): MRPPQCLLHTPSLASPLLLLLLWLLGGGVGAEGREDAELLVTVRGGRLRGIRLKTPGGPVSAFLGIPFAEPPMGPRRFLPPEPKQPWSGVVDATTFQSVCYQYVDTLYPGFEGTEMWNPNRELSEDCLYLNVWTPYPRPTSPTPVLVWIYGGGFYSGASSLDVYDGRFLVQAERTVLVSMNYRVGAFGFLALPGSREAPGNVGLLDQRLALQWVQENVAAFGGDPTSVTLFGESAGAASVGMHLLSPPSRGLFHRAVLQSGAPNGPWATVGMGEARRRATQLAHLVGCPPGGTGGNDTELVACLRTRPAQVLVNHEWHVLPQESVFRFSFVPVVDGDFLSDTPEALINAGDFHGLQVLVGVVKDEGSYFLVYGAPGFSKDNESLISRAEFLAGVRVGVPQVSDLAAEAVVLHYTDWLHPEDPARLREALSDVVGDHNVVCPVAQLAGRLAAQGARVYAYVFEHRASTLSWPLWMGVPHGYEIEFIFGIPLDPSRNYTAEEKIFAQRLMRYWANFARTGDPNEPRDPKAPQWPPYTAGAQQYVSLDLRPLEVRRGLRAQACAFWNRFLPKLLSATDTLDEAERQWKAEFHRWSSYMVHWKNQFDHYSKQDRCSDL
Sequence of Cytochrome P450 2C19 (Homo sapiens) (P33261 whole entry, looked up): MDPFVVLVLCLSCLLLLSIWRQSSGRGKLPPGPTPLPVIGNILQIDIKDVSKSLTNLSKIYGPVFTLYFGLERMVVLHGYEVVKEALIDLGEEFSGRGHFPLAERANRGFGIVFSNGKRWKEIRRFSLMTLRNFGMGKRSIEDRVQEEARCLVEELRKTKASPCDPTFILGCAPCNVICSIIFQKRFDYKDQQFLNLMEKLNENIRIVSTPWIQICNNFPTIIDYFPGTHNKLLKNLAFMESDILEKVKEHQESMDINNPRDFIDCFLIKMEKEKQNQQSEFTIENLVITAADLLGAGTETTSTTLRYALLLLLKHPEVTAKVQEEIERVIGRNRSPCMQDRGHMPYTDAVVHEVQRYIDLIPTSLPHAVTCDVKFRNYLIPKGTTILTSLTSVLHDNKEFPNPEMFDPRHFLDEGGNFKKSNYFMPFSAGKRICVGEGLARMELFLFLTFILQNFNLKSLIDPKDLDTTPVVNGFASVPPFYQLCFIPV
Sequence of Cytochrome P450 2C9 (Homo sapiens) (P11712 whole entry, looked up): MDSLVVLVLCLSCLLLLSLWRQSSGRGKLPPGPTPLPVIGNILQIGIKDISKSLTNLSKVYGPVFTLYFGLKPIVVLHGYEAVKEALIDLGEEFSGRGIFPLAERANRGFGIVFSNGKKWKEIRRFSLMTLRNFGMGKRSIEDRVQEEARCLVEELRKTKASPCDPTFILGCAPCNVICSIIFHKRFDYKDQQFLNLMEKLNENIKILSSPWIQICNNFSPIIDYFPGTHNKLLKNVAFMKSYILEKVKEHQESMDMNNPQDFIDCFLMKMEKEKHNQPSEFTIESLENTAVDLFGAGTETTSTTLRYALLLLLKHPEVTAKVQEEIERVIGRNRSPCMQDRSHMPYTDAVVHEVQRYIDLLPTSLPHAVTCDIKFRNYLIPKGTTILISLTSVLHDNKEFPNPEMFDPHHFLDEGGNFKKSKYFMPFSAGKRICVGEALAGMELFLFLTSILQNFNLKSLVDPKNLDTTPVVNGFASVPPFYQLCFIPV

In the case of `Fc1ccc(C(OCCN2CCN(CCCc3ccccc3)CC2)c2ccc(F)cc2)cc1`, the Potency result in [1], in assay [2], in assay [3] and in [4] was “inactive” each time.

For the compound `CCOC(=O)CCN(SN(C)C(=O)Oc1cccc2c1OC(C)(C)C2)C(C)C`, the Potency in [1] was 0.1 µM (active); in [2] it was 100 nM (active); in assay [5] it was 17.8 µM (active); in assay [6], 12.6 µM (active); in assay [7], 22.4 µM (active); in assay [4], 10 µM (active).

In the case of `O=C1C(Cl)=C(Cl)C(=O)C(Cl)=C1Cl`, in assay [1], the Potency result was “inactive”. For the same compound, the Potency in assay [2] is 35.5 µM (active) and 63.3 µM (active); in [8], 31.6 µM (active) and 25.2 µM (active); in assay [5], 7.94 µM (active) and 11.2 µM (active); in assay [6] it was 5.01 µM (active) and 8.94 µM (active); in [7], 35.6 µM (active); in assay [9], 34.7 µM (active). In assay [4], the Potency was 22.4 µM (active).

Regarding `CC(C)N(C(=O)SC/C(Cl)=C/Cl)C(C)C`, the Potency result in assay [1], in [3] and in assay [8] was “inactive” each time. For the same compound, the figures for the Potency in assay [5] and in assay [6] were 3.19 µM (active) and 31.9 µM (active), respectively.

For the compound `CN(C)c1ccc(N)cc1`, the Potency in [1] was 61.8 µM (active); in assay [2], 11000 nM (active); in [8], 24.6 µM (active); in [5], 7.78 µM (active); in assay [6], 31 µM (active); in assay [7], 12.3 µM (active). For the same compound, in [4], the Potency is 19.5 µM (active).

With `CCCCCCCc1ccc(O)cc1`, the Potency entry in assay [1], in assay [2] and in assay [4] was “inactive” each time. The Potency in [5] was 20 µM (active); in assay [6], 35.6 µM (active); in [7], 35.6 µM (active).

`Cc1ccc(C)c2ccccc12`: the Potency entry in assay [1], in [2], in assay [8], in assay [5], in assay [6] and in assay [7] was “inactive” in each case. Moreover, the Potency entry in [9] and in assay [4] was “inactive” each time.

With `Nc1cc(Cl)ccc1Cl`, the Potency result in assay [1], in assay [2], in [8], in assay [6] and in assay [9] was “inactive” throughout. For the same compound, in assay [7], the Potency was 31.5 µM (active).

For `CCNc1nc(NC(C)C(C)C)nc(SC)n1` (stereo not given), the Potency entry in assay [1], in [2], in assay [8], in assay [9] and in [4] was “inactive” each time. Also, the Potency in [5] was 39.9 µM (active); in assay [7], 25.2 µM (active).

Take `CCOP(=O)(Sc1ccccc1)Sc1ccccc1`: the Potency in assay [1] is 17.8 µM (active); in [2], 894 nM (active); in [8], 56.4 µM (active); in assay [5], 8.94 µM (active); in assay [6] it was 28.3 µM (active); in assay [7], 10 µM (active). Further, the Potency result in assay [9] and in assay [4] was “inactive” in each case.

`O=C(Cl)c1ccccc1F`: the Potency entry in assay [1], in assay [2], in assay [3], in [7], in assay [9] and in assay [4] was “inactive” each time.

Take `CCCCCCC[CH2][Sn]([Cl])([Cl])[CH2]CCCCCCC`: the Potency entry in assay [1], in assay [2], in assay [5], in assay [9] and in [4] was “inactive” throughout. Besides, the Potency in assay [7] is 35.6 µM (active).

For `COP(=S)(NC(C)C)Oc1ccc(C)cc1[N+](=O)[O-]` (stereo not given), the Potency entry in [1], in assay [3] and in assay [9] was “inactive” throughout. The Potency was 44.8 µM (active) in assay [8]; 0.283 µM (active) in assay [5]; 2.52 µM (active) in [6]; 11.2 µM (active) in assay [7]; 0.633 µM (active) in [4].

Regarding `CCC[CH2][Sn]([CH2]CCC)([O]C(C)=O)[O]C(C)=O`, the Potency result in assay [1], in [3], in assay [5], in assay [6], in assay [7] and in [9] was “inactive” in each case. Further, in assay [4], the Potency result was “inactive”.

`N#Cc1c[nH]cc1-c1cccc2c1OC(F)(F)O2`: the Potency result in [1], in assay [3], in [8], in assay [9] and in assay [4] was “inactive” in each case. Moreover, the Potency in assay [5] was 5.64 µM (active); in assay [6] it was 20 µM (active); in assay [7], 1.59 µM (active).
